Bioassay records from PubChem BioAssay.
Cycloheximide cs: Cycloheximide Counterscreen for Small Molecule Inhibitors of Shiga Toxin; max response, %; AID 2314, 2010; cell reporter, cycloheximide protein synthesis inhibition counterscreen; hit rate 12% among 300,000; in the data active means max response mostly above about 13%, no sharp cut-off; inactive means mostly below about 14%; further: read at 38.3 µM for the half of the compounds with a filed dose; 0% is about no effect
Shiga toxin inh: A qHTS for Small Molecule Inhibitors of Shiga Toxin; Vero cells, Shiga toxin protein synthesis inhibition reporter; inhibition, % at 38.7 µM; hit rate 9.2% among 290,000; AID 2315, 2010; in the data active means inhibition mostly above about 28%, no sharp cut-off; inactive means mostly below about 43%; further: 0% is about no effect
Pf growth 48h: Primary qHTS for delayed death inhibitors of the malarial parasite plastid, 48 hour incubation | P. falciparum luciferase growth in erythrocytes, 48 h | Potency, µM (series often up to 28.7 µM), inactives show top-dose activity change, negative = inhibition, usual class: inhibitors | hit rate 5.9% among 310,000; further: potency means the concentration at half of the fitted maximal effect; on the % scale 0 is the no-effect control and ±100 the full control effect
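Read-out is firefly luciferase luminescence from an integrated reporter in P. falciparum, so falling signal marks reduced parasite growth. Infected erythrocytes were at 2% hematocrit and 0.1% parasitemia (final) in Albumax-supplemented RPMI 1640.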
Pf growth 96h: Primary qHTS for delayed death inhibitors of the malarial parasite plastid, 96 hour incubation; P. falciparum luciferase reporter growth, 96 h; Potency, µM (highest dose often 28.7 µM), without a hit: top-dose activity change, negative = inhibition, usual class: inhibitors; hit rate 6.9% among 320,000; AID 504834, 2011; further: potency means the concentration at half of the fitted maximal effect; on the % scale 0 is the no-effect control and ±100 the full control effect
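Two parasite generations (96 h, 37 C, 5% CO2) of compound exposure in infected erythrocytes (0.05% parasitemia, 2% hematocrit). Luciferase-reporter P. falciparum; decreased luminescence indicates inhibited growth, aimed at apicoplast-acting delayed death.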
* = called active by the depositor; i = inactive; ? = inconclusive; . = no result given; [ ] = remark or other dose. Only some compounds are listed: those with a hit (about 21% of all), similar ones and a draw of the others. Unless noted, the call rests on the fitted dose curve; in most records, active means well fitted inhibition curve with a large enough effect; inconclusive means small, poorly fitted or top-dose-only effect, or another doubt; inactive means no such curve, though single readings can be large or run the other way.

SMILES	Cycloheximide cs	Shiga toxin inh	Pf growth 48h	Pf growth 96h
C/C(=N\NC(=O)CNC(=O)c1ccc(F)cc1)c1ccco1	-1	6	-18%	?
CN[C@@H]1[C@H](O[C@@H]2O[C@H](CO)[C@@H](N)[C@H](O)[C@@H]2O)O[C@H]2C[C@@H](N)[C@@H](O[C@H]3[C@@H](O)[C@H](O)[C@H](N)C[C@@H]3N)O[C@H]2[C@H]1O	.	.	15%[12.8 µM]	-18%[12.8 µM]
O=C(Cn1cc(C(F)(F)F)ccc1=O)Nc1cccc(S(=O)(=O)N2CCOCC2)c1	-3	-8	5%	i
COc1cc2c(cc1OC)CN(c1ncccc1[N+](=O)[O-])CC2	25*	55*	49%	74%
O=C(Oc1ccccc1/C=C\C(=O)c1cc2ccccc2o1)c1cccc(F)c1	37*	41*	20%	-1%
Cc1cccc(-c2cc3c(nn2)-c2ccccc2C3=O)c1	30*	48*	1.3µM*	.
O=c1c(-c2ccc([N+](=O)[O-])cc2)coc2c(O)c(O)ccc12	23*	57*	?	?
Cc1ccc(-c2csc3ncnc(NCCC(=O)O)c23)cc1C	-1	-12	0%	35%
Cc1ccc(SCC(=O)OCC(=O)N2CCN(C(=O)c3ccco3)CC2)c(C)c1	.	.	-1%	-3%
S=C(N/N=C/c1ccc2c(c1)OCO2)NC1CC2CCC1C2 (stereo unspecified)	35*	63*	2.1µM*	2.6µM*
O=C(N1CCOCC1)N1CCN(S(=O)(=O)c2ccc(F)cc2)CC1	-1	.	-7%	99%
O=C(CN(C(=O)CNC(=O)c1ccco1)c1ccc(F)cc1)NC1CCCC1	4	7	-1%	6%
O=C(CN1CCN(Cc2ccccc2)CC1)Nc1ccc([N+](=O)[O-])cc1C(=O)Nc1ccccc1F	0	-11	10µM*	?
O=C(c1ccc(Br)o1)N1CCN(CCc2ccncc2)CC1	6	-7	-22%	380%
CCOC(=O)c1c(NC(=O)/C=C/C(=O)O)sc(C)c1-c1ccc(C)c(C)c1	1	1	9.3µM*	17%
CCCc1ccc(OCc2nc(-c3ccc(NC(=O)c4cccs4)cc3)no2)cc1	80*	176*	1.9µM*	?
COC(=O)c1cc(C(=O)NCc2ccc3c(c2)OCO3)cc([N+](=O)[O-])c1	-4	.	0%	?
O=C(c1cc2c(=O)oc3ccccc3c2s1)N1CCOCC1	31*	-30	26%	?
O=C(Cn1ccc2ccccc2c1=O)NCC1COc2ccccc2O1 (stereo unspecified)	-1	1	-1%	?
COc1ccc(-c2nn3c(=O)c(C)nnc3s2)cc1	28	54*	?	?
COCC(C)NS(=O)(=O)c1ccc(C(=O)NC(Cc2ccccc2)c2ccccc2)cc1 (stereo unspecified)	1	7	?	?
CCOC(=O)CC1=NN(c2ccccc2)C(=O)/C1=C\c1ccc(N(C)C)cc1	-1	14	?	5.9µM*
Cc1ccc(C)c(N2CCN(C(=O)C3CCCN(S(=O)(=O)c4c(C)noc4C)C3)CC2)c1 (stereo unspecified)	-1	-4	12µM*	-24%
O=C(/C=C\Nc1ccc(Cl)cn1)c1ccc(Br)cc1	14	36	108%	8%
COc1cc(-n2c(C)nc3cc(C(=O)O)ccc32)cc(OC)c1OC	1	-3	57%	41%
SMILES	Cycloheximide cs	Shiga toxin inh	Pf growth 48h	Pf growth 96h
CCC1CN(S(=O)(=O)c2ccc3c(c2)NC(=O)CC(=O)N3)c2cc(Cl)ccc2O1 (stereo unspecified)	-3	-1	2.1µM*	?
CCOc1ccc(Oc2cc(NC(=O)c3ccco3)cc([N+](=O)[O-])c2)cc1	-2	9	6.6µM*	1.7µM*
O=C(NCc1cccnc1)c1c(O)c2cccc3c2n(c1=O)CCC3	1	-21	?	15%
COc1cc(OC)cc(C(=O)NC(C(=O)NNC(=O)c2ccc(C)cc2)C(C)C)c1 (stereo unspecified)	.	.	22%	21%
Cc1ccc(-c2csc(NC(=O)C3=NN(C4CCS(=O)(=O)C4)C(=O)CC3)n2)cc1 (stereo unspecified)	-1	-4	64%	11%
CCOC(=O)c1cc([N+](=O)[O-])sc1NC(=O)c1ccc(S(=O)(=O)N2CC3(C)CC2CC(C)(C)C3)cc1 (stereo unspecified)	-5	-5	11%	-13%
O=C(Nc1ccc(-c2ccc3nncn3n2)cc1)C1CCCC1	22*	87*	40%	11%
CCCn1c(SCC(=O)c2ccc3c(c2)OCCO3)nc2c1c(=O)n(C)c(=O)n2C	2	-8	-6%	?
COc1ccc(/C=C(\NC(=O)c2ccccc2)C(=O)NCc2ccco2)cc1OC	-1	16	?	18%
O=c1[nH]c(C(Cl)(Cl)Cl)nc2ccc3ccccc3c12	-2	-10	?	-28%
CCCCNC(=O)CCC(=O)Nc1ccc2nc(N3CCCCC3)cc(C)c2c1	31*	63*	21%	?
CCCc1nnc2c(N(C)S(=O)(=O)c3ccc(C)cc3)nc3ccccc3n12	1	-6	?	13µM*
COc1ccc(NC2CCCN(C(=O)c3c(C)noc3C)C2)cc1 (stereo unspecified)	-3	-15	?	1.9µM*
CNc1nc(N)c([N+](=O)[O-])c(NCC2CCCO2)n1 (stereo unspecified)	1	31	2.1µM*	-3%
CC(C)(CO)NC(=O)CCCOc1ccc(Cl)cc1Cl	50*	54*	84%	77%
CCCOc1ccc(OCCSc2nnc(N)s2)cc1	26*	95*	99%	.
Cc1ccc(CNC(=O)C2CCCN(c3nc4ccsc4c(=O)s3)C2)cc1 (stereo unspecified)	-5	18	-18%[1.15 µM]	-4%
O=C(NCc1ccccc1)C(c1ccc(F)cc1)N(C(=O)c1csnn1)C1CC1 (stereo unspecified)	-5	-4	1%	16%
[O-][n+]1c2ccccc2cc2ccccc21	.	.	2.6µM*	7.4µM*
CCc1nnc(NC(=O)CSc2nc(C)cc(C)c2C#N)s1	15*	40	115%[5.75 µM]	16%
COc1ccc(C(C(=O)NC(C)(C)C)N(C(=O)CNC(=O)c2cccs2)c2cccnc2)cc1OC (stereo unspecified)	-6	-7	20%	?
CCCCC1NC(=S)N(C2CCCCC2)C1=O (stereo unspecified)	10	-26	25%	3%
O=C(Nc1ccc(-c2csnn2)cc1)C(Cl)(Cl)Cl	37*	111*	?	?
Cc1cccc(NS(=O)(=O)c2cc(C(=O)N3CCCCCC3)ccc2C)c1	1	-12	?	?
COc1cccc(C(=O)Cn2c(NCCO)nc3ccccc32)c1	-4	19	-16%	?
SMILES	Cycloheximide cs	Shiga toxin inh	Pf growth 48h	Pf growth 96h
C#CCNC(=O)C1=C[C@H](c2coc3ccccc3c2=O)C[C@H](OCc2ccc(CO)cc2)O1	-4	-18	2%	?
O=C(NC1CCN(S(=O)(=O)c2ccc(F)cc2)CC1)c1cccnc1	-5	8	-17%	53%
Cc1ccc(NC(=O)c2ccc(CSc3nnc(C)s3)cc2)c(C)c1	43*	97*	49%	124%
COc1cc(NC(=O)c2ccccc2Cl)c(OC)cc1NC(=O)CN1CCCCC1	-2	-5	51%	1.9µM*
COc1ccc(OC)c(CN2CCN(C(=O)[C@@H](NC(=O)c3cccc(C)c3)C(C)C)CC2)c1	.	.	10µM*	?
COCC(C)n1c(SCC(=O)NCCC2=CCCCC2)nc2ccccc2c1=O (stereo unspecified)	-4	-14	.	8.3µM*
COc1ccc(/C(C)=N/Nc2nc3ccccc3nc2C)cc1OC	34*	57*	11%	?
